The values that follow come from PubChem BioAssay (NCATS).

A number with no mark means an inactive call. Results filed as inconclusive are left out. Activity calls are given as the source filed them. Unless noted, calls come from the whole dose curve; as a rule, active = well fitted curve in the direction sought with a large enough effect; inconclusive = small, poorly fitted or top-dose-only effect, or another doubt; inactive = no such curve, though single readings can be large; an effect the other way counts as inactive or inconclusive.

Assay [1] can be described thus: qHTS assay for measurement of the activity of small molecule inhibitors on Zika virus induced Caspase-3 activity in human iPSC derived neural progenitor cells (hNPCs) (AID 1224857). Note: % of control where 0% means no effect; nearly all actives have a fitted effect of over 65% in size. The procedure, abridged:
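Quantitative HTS format: human iPSC neural progenitors, 1 h compound pretreatment, ZIKV 2 FFU/cell for 6 h at 37 C. Percent inhibition derived from luminescent caspase-3/7 signal between uninfected and infected controls.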
On the technique in general: qHTS replaces the single test concentration by a dilution series.

Assay [2] is described as follows: qHTS assay for measurement of the activity of small molecule inhibitors on Zika virus induced Caspase-3 activity in human astrocytoma cells (AID 1224859).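 Note: plate controls were ZIKV-infected untreated cells for no effect and uninfected cells for full effect.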 An outline of the steps:
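Readout is luminescence from Caspase-Glo 3/7 added after a 6 h ZIKV infection (2 FFU/cell) of compound-pretreated (1 h) SNB-19 cells; data expressed as % inhibition versus uninfected and infected wells.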

A short description of assay [3]: qHTS assay to identify small molecule inhibitors of chordoma cells - UCH-1 (AID 1259355). Note: % is set by controls: 0 for no effect and ±100 for the full control effect; nearly all actives have a fitted effect of over 55% in size. The procedure, abridged:
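A 48hr growth-inhibition format: each drug tested at 15 concentrations together with added auranofin, camptothecin, doxorubicin, rubitecan and topotecan, with cell viability quantified as CellTiter-Glo luminescence.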

The nature of assay [4]: P-glycoprotein substrates identified in KB-8-5-11 adenocarcinoma cell line, qHTS therapeutic library screen (AID 1346987). Note: series mostly up to about 44 µM; % is set by controls: 0 for no effect and ±100 for the full control effect; nearly all actives have a fitted effect of over 65% in size. The procedure, abridged: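 In this qHTS, P-gp-rich KB-8-5-11 cells received library compounds across a concentration range. Viability was quantified by luminescence after 72 h at 37 degree C.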
Assay [5] can be described thus: NS1 protein of Zika virus - qHTS assay to identify small molecule inhibitors in human HEK 293 cells (AID 1347053).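 Note: series mostly up to about 46 µM; plate controls were infected untreated cells for no effect and uninfected cells for full effect; nearly all actives have a fitted effect of over 55% in size.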 The procedure, abridged:
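Compound-treated (1 h pre-infection) HEK 293 cells infected with ZIKV MR766, MOI = 0.5; after 24 h at 37 C, NS1 read by TR-FRET; data normalized to uninfected and infected controls.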

The nature of assay [6]: qHTS of pediatric cancer cell lines to identify multiple opportunities for drug repurposing: Primary screen for TC32 cells (AID 1347089). Note: nearly all actives have a fitted effect of over 60% in size. Note: potency is the fitted concentration of half-maximal effect. An outline of the steps:
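Measured quantity: luminescence from CellTiter-Glo, reflecting metabolically active TC32 cells following 48 h of compound. Curves came straight from multi-point titrations, with 8 or 11 points in primary and 11 in confirmatory screening.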

The nature of assay [7]: qHTS assay to identify small molecule inhibitors of chordoma cells - UCH-2 (AID 1259356). Note: series mostly up to about 46 µM; % is set by controls: 0 for no effect and ±100 for the full control effect.
In assay [8] the target is Atrial natriuretic peptide receptor 1 (Homo sapiens) (UniProt P16066). As to the kind of experiment: Natriuretic polypeptide receptor (hNpr1) antagonism - Pilot screen (AID 1347049; calls by dose curve;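 note: HEK293 cells with hNpr1 and GloSensor cGMP luciferase stimulated by 0.1 nM hNppA; agonist-evoked cGMP luminescence read 20 min after hNppA addition; series mostly up to about 58 µM; % is set by controls: 0 for no effect and ±100 for the full control effect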). An outline of the steps:
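Cells expressing receptor plus cGMP biosensor are seeded and incubated overnight at 37C, then loaded with GloSensor reagent (2% final) at room temperature for 2 h. Library compounds go on for 30 min. A pre-read precedes agonist (hNppA, 0.1 nM final) and a 20-min readout.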

The target in assay [9] is Atrial natriuretic peptide receptor 2 (Homo sapiens) (UniProt P20594). As to the kind of experiment: Natriuretic polypeptide receptor (hNpr2) antagonism - Pilot subtype selectivity assay (AID 1347050; calls by dose curve; note: % is set by controls: 0 for no effect and ±100 for the full control effect). The procedure, abridged:
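Read-out: GloSensor luminescence (CCD imager), baseline vs post-stimulation. HEK293 cells expressing hNpr2; compounds pre-incubated 30-50 min at ambient temperature; hNppC 1 nM final, 20 min.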

Assay [10] has as its target T1, Tyrosine-protein phosphatase non-receptor type substrate 1 (Homo sapiens) + Leukocyte surface antigen CD47 (Homo sapiens) (UniProt P78324+Q08722). Put plainly: CD47-SIRPalpha protein protein interaction - LANCE assay qHTS validation (AID 1347057; active = well fitted curve in the direction sought with a large enough effect in the signal ratio, with a control signal flat, not every such curve was filed as active; the % refers to the signal ratio; note: series mostly up to about 38 µM; 0% is about no effect). An outline of the steps:
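Inhibition of soluble CD47/SIRPalpha ectodomain association by titrated compounds, measured as 665/615 nm time-resolved FRET ratio after sequential 30 min room-temperature incubations.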
Background: Time-resolved FRET reads energy transfer from a long-lived donor to a nearby acceptor.

Assay [11] concerns the target T1, Tyrosine-protein phosphatase non-receptor type substrate 1 (Homo sapiens) + Leukocyte surface antigen CD47 (Homo sapiens). Put plainly: CD47-SIRPalpha protein protein interaction - HTRF assay qHTS validation (AID 1347058; active = well fitted curve in the direction sought with a large enough effect in the signal ratio, not every such curve was filed as active; the % refers to the signal ratio; note: series mostly up to about 38 µM; 0% is about no effect). An outline of the steps:
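Soluble extracellular domains (6His-CD47, Avi-tag-biotinylated SIRPalpha) in PBS pH 7.4 with 0.05% IGEPAL CA-630. Compounds were preincubated 30 min at RT with CD47 and anti-His-Eu, then SIRPalpha and SAV-XL665 were added. TR-FRET 665/615 ratio.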

Assay [12] shares this target. As to the kind of experiment: CD47-SIRPalpha protein protein interaction - Alpha assay qHTS validation (AID 1347059).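 Note: bead proximity luminescence from CD47 binding SIRPalpha after compound preincubation with SIRPalpha; % is set by controls: 0 for no effect and ±100 for the full control effect.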 An outline of the steps:
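In PBS (pH 7.4) with 0.05% IGEPAL CA-630, compound is preincubated with biotin-Avi-SIRPalpha ectodomain before His-CD47 ectodomain and affinity beads are added. Light-protected room-temperature incubations; AlphaScreen readout.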

The target of assay [13] is Parathyroid hormone/parathyroid hormone-related peptide receptor (Homo sapiens) (UniProt Q03431). Put plainly: qHTS for PTHR1 Agonists: Optimization Screen against the NCGC LOPAC library (AID 1347079).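 Note: GloSensor cAMP luminescence in HEK-293 GP2 cells expressing human PTHR1 with IBMX; 0% is about no effect.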 The procedure, abridged: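 Signal increase flags agonism. GP2 cells, derived from HEK-293, express human PTHR1 and a GloSensor cAMP construct.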
Chain of Parathyroid hormone/parathyroid hormone-related peptide receptor (Homo sapiens) (Q03431 whole entry, looked up): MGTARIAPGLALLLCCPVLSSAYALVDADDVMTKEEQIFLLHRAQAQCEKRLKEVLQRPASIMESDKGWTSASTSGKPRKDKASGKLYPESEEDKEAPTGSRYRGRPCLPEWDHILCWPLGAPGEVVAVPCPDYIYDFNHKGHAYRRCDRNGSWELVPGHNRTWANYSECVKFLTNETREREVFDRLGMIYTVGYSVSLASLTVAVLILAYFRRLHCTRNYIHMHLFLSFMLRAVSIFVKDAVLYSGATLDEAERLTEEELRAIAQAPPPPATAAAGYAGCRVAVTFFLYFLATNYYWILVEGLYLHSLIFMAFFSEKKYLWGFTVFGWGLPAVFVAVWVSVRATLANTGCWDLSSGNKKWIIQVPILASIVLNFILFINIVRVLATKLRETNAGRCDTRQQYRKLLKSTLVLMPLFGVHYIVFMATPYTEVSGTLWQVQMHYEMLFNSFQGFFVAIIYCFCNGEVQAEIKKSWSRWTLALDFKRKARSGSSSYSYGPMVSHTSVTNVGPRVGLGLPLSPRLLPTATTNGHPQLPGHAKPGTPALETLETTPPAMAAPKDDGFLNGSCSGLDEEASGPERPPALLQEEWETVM

T1 sequence (P78324 whole entry, looked up, the tested form may be a part): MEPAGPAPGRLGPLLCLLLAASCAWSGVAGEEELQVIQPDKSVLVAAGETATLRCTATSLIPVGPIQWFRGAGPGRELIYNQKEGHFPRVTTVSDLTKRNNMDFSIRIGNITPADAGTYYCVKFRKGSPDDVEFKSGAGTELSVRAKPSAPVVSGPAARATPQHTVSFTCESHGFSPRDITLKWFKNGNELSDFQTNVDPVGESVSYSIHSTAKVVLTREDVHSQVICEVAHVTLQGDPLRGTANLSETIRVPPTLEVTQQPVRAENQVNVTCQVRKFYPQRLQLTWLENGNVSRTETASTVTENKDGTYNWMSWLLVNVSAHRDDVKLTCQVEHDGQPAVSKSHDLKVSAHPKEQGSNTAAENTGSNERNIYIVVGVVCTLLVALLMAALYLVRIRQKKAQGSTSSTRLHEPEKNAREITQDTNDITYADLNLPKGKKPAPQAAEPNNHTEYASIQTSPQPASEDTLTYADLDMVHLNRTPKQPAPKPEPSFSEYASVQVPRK
T1 sequence (Q08722 whole entry, looked up, the tested form may be a part): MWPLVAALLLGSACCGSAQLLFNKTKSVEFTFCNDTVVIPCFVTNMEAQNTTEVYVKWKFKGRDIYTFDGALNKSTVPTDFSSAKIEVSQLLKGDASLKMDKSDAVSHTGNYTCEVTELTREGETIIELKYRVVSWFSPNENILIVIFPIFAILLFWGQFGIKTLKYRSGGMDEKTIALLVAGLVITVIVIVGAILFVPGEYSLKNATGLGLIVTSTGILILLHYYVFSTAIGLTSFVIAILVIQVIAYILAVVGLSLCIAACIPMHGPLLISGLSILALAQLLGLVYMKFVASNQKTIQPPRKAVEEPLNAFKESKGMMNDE
Chain of Atrial natriuretic peptide receptor 1 (Homo sapiens) (P16066 whole entry, looked up): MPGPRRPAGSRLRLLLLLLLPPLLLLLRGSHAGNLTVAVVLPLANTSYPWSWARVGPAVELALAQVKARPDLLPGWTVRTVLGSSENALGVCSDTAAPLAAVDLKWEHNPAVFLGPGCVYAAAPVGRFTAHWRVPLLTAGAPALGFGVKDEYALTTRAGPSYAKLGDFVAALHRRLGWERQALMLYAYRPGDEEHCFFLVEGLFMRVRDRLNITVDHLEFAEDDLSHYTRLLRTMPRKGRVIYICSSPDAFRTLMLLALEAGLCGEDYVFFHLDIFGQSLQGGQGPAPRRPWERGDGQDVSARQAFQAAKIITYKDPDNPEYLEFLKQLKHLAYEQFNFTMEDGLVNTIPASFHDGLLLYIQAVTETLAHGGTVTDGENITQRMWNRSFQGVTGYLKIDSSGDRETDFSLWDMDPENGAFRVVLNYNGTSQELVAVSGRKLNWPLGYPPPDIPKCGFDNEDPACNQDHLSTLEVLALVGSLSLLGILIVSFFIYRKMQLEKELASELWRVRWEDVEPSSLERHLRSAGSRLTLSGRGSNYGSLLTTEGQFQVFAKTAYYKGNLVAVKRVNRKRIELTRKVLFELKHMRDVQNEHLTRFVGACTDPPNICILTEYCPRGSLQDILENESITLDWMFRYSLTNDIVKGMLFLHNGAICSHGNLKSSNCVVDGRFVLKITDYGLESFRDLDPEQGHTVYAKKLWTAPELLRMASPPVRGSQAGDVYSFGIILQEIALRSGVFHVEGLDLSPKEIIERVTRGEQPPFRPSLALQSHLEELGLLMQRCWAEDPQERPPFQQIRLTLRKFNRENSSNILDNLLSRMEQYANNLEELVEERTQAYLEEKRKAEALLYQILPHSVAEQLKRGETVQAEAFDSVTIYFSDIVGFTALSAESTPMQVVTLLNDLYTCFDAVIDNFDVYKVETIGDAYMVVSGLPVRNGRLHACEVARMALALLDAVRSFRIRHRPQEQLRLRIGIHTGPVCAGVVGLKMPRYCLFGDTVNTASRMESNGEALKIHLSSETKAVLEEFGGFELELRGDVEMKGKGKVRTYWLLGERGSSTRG
Chain of Atrial natriuretic peptide receptor 2 (Homo sapiens) (P20594 whole entry, looked up): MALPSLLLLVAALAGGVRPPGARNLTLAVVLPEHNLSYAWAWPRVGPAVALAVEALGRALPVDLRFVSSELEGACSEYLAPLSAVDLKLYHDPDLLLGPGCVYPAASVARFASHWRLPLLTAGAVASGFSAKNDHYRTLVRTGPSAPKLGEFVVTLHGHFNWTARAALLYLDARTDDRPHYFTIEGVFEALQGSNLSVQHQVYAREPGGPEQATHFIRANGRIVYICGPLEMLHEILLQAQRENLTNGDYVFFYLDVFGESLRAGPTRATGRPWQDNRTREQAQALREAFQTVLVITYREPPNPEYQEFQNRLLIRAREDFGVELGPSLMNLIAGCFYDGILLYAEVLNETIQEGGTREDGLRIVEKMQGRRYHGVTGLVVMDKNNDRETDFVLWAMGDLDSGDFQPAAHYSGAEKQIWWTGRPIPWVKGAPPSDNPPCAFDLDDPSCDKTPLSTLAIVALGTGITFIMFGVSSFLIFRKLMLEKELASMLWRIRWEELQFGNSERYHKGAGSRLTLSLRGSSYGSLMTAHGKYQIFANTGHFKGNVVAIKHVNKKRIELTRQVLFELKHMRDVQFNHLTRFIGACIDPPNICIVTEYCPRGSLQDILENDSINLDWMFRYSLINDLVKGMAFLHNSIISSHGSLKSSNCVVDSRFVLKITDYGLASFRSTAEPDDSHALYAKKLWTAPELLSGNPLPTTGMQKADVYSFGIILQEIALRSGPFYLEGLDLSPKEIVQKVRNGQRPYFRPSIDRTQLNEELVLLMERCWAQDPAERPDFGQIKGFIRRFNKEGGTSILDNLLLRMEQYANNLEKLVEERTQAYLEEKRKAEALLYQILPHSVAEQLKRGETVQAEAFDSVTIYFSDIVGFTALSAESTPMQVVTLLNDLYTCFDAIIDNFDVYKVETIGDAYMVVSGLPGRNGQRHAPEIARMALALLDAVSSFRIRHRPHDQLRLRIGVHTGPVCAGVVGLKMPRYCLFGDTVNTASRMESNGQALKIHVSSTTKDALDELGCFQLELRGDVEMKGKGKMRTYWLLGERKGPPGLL

Consider `CCOC(=O)c1cccc(N)c1`, for which the compound was called inactive in assay [1] and in assay [2]. Moreover, the Potency entry in [3], in assay [4], in [5] and in assay [6] was “inactive” in each case.

`Clc1ccc2c(c1)CCc1cccnc1C2=C1CCNCC1`: the compound was classed as inactive in [1] and in assay [2]. Also, the Potency result in assay [3], in assay [7], in [5] and in [6] was “inactive” throughout.

`CCN(CC)C(=O)N1CCN(C)CC1`: the outcome in assay [1] and in [2] was inactive. Further, the Potency entry in assay [3], in assay [7], in [5] and in [6] was “inactive” throughout.

In the case of `CCN(CCCc1ccccc1)CCCc1ccccc1`, the compound was classed as inactive in assay [1] and in assay [2]. Also, the Potency entry in [3], in [7], in assay [5] and in assay [6] was “inactive” each time.

Take `CCOC(=O)COc1ccc2c(C)c(CCN(CC)CC)c(=O)oc2c1Cl`: the compound was called inactive in [1] and in assay [2]. The Potency entry in assay [3], in assay [4], in assay [5] and in [6] was “inactive” throughout.

For `CC(=O)CC(c1ccc([N+](=O)[O-])cc1)c1c(O)c2ccccc2oc1=O` (configuration not stated), the result in assay [1] and in assay [2] was inactive. Further, the Potency result in assay [3], in assay [7], in [5] and in assay [6] was “inactive” each time.

Consider `Nc1ccc(/C=C/c2ccc(N)cc2S(=O)(=O)O)c(S(=O)(=O)O)c1`, for which the figures for the activity change, negative = inhibition in [1], in assay [2] and in assay [5] were -14.7% [at 0.568 µM], -3.2% [at 0.568 µM] and -8.83% [at 0.593 µM], respectively. For the same compound, the Potency result in assay [3] and in [4] was “inactive” each time. Also, the activity change, negative = cytotoxic in [6] was 14.3% [at 0.594 µM].

With `O=c1[nH]c(=O)n([C@H]2C[C@H](O)[C@@H](CO)O2)cc1C(F)(F)F`, the compound was called inactive in assay [1] and in assay [2]. For the same compound, the Potency entry in assay [3], in assay [7] and in assay [5] was “inactive” throughout. Besides, in assay [6], the Potency was 1050 nM (active).

As for `CCCCc1nc(Cl)c(CO)n1Cc1ccc(-c2ccccc2-c2nn[nH]n2)cc1`, the call in [1] and in [2] was inactive. Moreover, the Potency result in assay [3], in assay [7], in assay [5] and in [6] was “inactive” throughout.

In the case of `NCCCC[C@H](N[C@@H](CCc1ccccc1)C(=O)O)C(=O)N1CCC[C@H]1C(=O)O`, the compound was called inactive in [1] and in assay [2]. The Potency result in [3], in assay [7], in [5] and in [6] was “inactive” each time.

Take `CC(=O)O[C@H]1C[C@@H]2CC[C@@H]3[C@H](CC[C@@]4(C)[C@H]3C[C@H]([N+]3(C)CCCCC3)[C@@H]4OC(C)=O)[C@@]2(C)C[C@@H]1[N+]1(C)CCCCC1`: the result in assay [1], in assay [2], in assay [8], in assay [9], in assay [10] and in assay [11] was inactive. Further, the result in assay [13] was inactive. Moreover, the Potency entry in [3], in [4], in assay [5] and in assay [12] was “inactive” throughout.

Consider `CC(=O)OCC(=O)NCCCOc1cccc(CN2CCCCC2)c1`, for which the result in assay [1] and in assay [2] was inactive. Further, the Potency result in [3], in assay [7], in assay [5] and in assay [6] was “inactive” throughout.

Take `NC(=O)CC[C@@H]1NC(=O)[C@H](Cc2ccccc2)NC(=O)[C@H](Cc2ccc(O)cc2)NC(=O)CCSSC[C@@H](C(=O)N2CCC[C@H]2C(=O)N[C@@H](CCCN=C(N)N)C(=O)NCC(N)=O)NC(=O)[C@H](CC(N)=O)NC1=O`: the result in [1] and in assay [2] was inactive. Moreover, the Potency entry in [3], in [7], in assay [5] and in assay [6] was “inactive” each time.

With `CC(=O)N/N=C/c1ccc([N+](=O)[O-])o1`, the call in [1] and in assay [2] was inactive. Besides, the Potency result in assay [3], in assay [4] and in [5] was “inactive” each time.

Consider `O=C(Nc1ccc(Cl)c(Cl)c1)C1CC1`, for which the call in assay [1] and in assay [2] was inactive. In addition, the Potency result in assay [3], in assay [7], in [5] and in assay [6] was “inactive” throughout.

Turning to `COc1cc(C(=S)N2CCOCC2)cc(OC)c1OC`, the call in assay [1] and in assay [2] was inactive. For the same compound, the Potency entry in assay [3], in assay [4], in assay [5] and in assay [6] was “inactive” throughout.

Take `Nc1nc2ncc(CNc3ccc(C(=O)N[C@@H](CCC(=O)O)C(=O)O)cc3)nc2c(=O)[nH]1`: the call in assay [1] and in assay [2] was inactive. Moreover, the Potency result in assay [3], in assay [7], in assay [5] and in assay [6] was “inactive” throughout.

As to `C#C[C@]1(OC(C)=O)CC[C@H]2[C@@H]3CCC4=C[C@@H](OC(C)=O)CC[C@@H]4[C@H]3CC[C@@]21C`, the compound was called inactive in assay [1] and in [2]. Moreover, the Potency entry in assay [3], in assay [7], in assay [5] and in assay [6] was “inactive” in each case.
